# From the supplement of paper PMC3334620
# The full ranking holds about 33,000 sequences; the median of “E-score (-0.5 to 0.5)” is about -0.032, and the highest 2% start at about 0.36. Many of the other results were omitted from the sample, so the highest values are more common in it than they were.
# Target: T1, Sko1 (UniProt Q02100)
# T1 sequence: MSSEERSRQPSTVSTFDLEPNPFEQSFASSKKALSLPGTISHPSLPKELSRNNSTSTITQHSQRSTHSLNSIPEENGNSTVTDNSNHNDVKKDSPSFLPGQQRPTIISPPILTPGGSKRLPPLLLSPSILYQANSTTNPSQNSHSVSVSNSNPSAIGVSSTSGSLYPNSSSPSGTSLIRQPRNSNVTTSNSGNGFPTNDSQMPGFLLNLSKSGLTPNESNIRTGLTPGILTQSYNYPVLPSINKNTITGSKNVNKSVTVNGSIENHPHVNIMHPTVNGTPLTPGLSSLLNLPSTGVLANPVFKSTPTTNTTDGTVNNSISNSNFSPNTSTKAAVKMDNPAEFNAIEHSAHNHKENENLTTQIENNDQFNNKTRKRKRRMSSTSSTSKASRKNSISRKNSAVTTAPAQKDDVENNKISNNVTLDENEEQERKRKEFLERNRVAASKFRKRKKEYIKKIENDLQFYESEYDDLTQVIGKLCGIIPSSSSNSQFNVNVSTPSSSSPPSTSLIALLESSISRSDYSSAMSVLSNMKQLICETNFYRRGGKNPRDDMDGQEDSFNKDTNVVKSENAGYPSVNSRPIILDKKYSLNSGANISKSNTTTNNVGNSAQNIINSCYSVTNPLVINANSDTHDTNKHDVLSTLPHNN
# Assay: PBM E-score (8-mer binding enrichment) (E-score (-0.5 to 0.5)); higher = stronger / more preferred TF binding
# Conditions: protein concentration: 200 nM; construct: GST-full length
# Description: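 Universal 'all 10-mer' protein binding microarrays (Agilent AMADID 015681) probed with GST-tagged S. cerevisiae TFs (full-length or DBD) made by in vitro transcription/translation (PURExpress), about 100-200 nM. Bound TF was detected with fluorescent anti-GST. Each ungapped 8-mer (which stands for itself and its reverse complement) is scored by the PBM enrichment score (E-score), a modified Wilcoxon-Mann-Whitney statistic from -0.5 to +0.5, computed with the Universal PBM Analysis Suite. Scale: above 0.35 generally sequence-specific binding.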
row,Sequence,PBM E-score
1,AGAGATGG,-0.0345
2,AAGTACGA,0.201
3,GCCCGTCA,-0.00134
4,AGTGCTGG,-0.111
5,AGTAATTC,0.169
6,ACGTACAC,0.444
7,ATTACGCG,0.431
8,CACCACCG,-0.248
9,CGTGCGTC,0.388
10,ACCTGTCC,-0.267
11,ATGCGTCG,0.0928
12,GTCGTAAA,0.282
13,CGAAAAGA,0.163
14,AACACGCC,-0.0487
15,ACAACCGG,-0.197
16,CGTCACTA,0.445
17,AACCGCGC,-0.0849
18,CTGGATGC,-0.36
19,CAGGCCCC,-0.271
20,CTGTGCGC,-0.113
21,GATACGCA,0.351
22,ACGCCACA,0.234

row,Sequence,PBM E-score
1,ACTAGTGC,-0.13
2,GTAATCTA,0.394
3,ACGTTTGG,0.296
4,GGACGACA,0.0412
5,AACTAAGC,0.123
6,GAACGTCA,0.456
7,GTGCGTGA,0.274
8,AGTAGTAC,0.173
9,AACGTCAA,0.424
10,CTCACGTC,0.278
11,CATCGTCG,-0.16
12,CTGTTCGA,-0.13
13,CAGGTTTC,-0.0189
14,ACACTACA,0.167
15,GGCCGTCA,-0.184
16,AATCGTCA,0.423
17,CCGTAGGA,-0.29
18,CCGTAATA,0.288
19,GAACACAC,-0.0651
20,ATGCCCGG,-0.334
21,AAGTGGTG,-0.113
22,CTTACGAC,0.16

row,Sequence,PBM E-score
1,GTGAGGTA,0.0525
2,CTTACGTC,0.459
3,GGCGTGCA,-0.0639
4,AGAGTTCC,-0.269
5,ACTAACTA,-0.0162
6,CGTGTGGA,0.00704
7,CACGTCAC,0.482
8,AACGCACA,0.161
9,ACGTAACA,0.464
10,CCTGGCGC,-0.133
11,AAGCACGA,0.0735
12,CTGCTGAC,0.0145
13,ACCTCCAA,-0.189
14,AATATGAC,0.367
15,GCGTTGGA,-0.00317
16,AGATTGAT,-0.0863
17,AGGCAATG,0.00123
18,CCCGTACA,-0.273
19,AAAACGAC,0.113
20,AACGTTCT,0.167
21,ACGTGTCG,0.385
22,ACCGTGCG,0.0174

row,Sequence,PBM E-score
1,ACACGTCT,0.292
2,CAGGCCGA,-0.182
3,CCCACGTC,0.402
4,AGCACGTA,0.406
5,TAATTCTA,0.227
6,AAACCTAG,-0.0586
7,AAACAGCT,-0.0726
8,AGATGACC,-0.0804
9,ATCGTCAT,0.469
10,AATACGGG,-0.111
11,CTAACCAG,-0.0782
12,TAGGTTCA,-0.0685
13,GCTTAGCC,-0.313
14,GGTAGATA,0.0735
15,AGATCGAA,0.0696
16,CTGACGCA,0.403
17,CGTGCGCA,0.205
18,CTCAGTTA,-0.0515
19,AGTCAGAC,-0.203
20,AGTCGTCA,0.37
